This is part of a sample that, as a whole, favours compounds with a hit. Of some 79,000 tested, about 15% had one in any assay. Rule as the data show it: active = growth inhibition above about 70%; inactive = the rest.
Tests used:
[1] = NCI Yeast Anticancer Drug Screen. Data for the rad50 strain (AID 155);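 also: 0% = growth of vehicle-only cultures of the same strain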; conditions: S. cerevisiae rad50 strain growth inhibition; at 50.0 µM; stronger effect = higher value
In short: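 Compounds were tested on a yeast strain with an engineered DNA damage repair alteration; the reported value is growth inhibition normalised to vehicle treatment.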

[2] = NCI Yeast Anticancer Drug Screen. Data for the mec2-1 strain (AID 157); conditions: S. cerevisiae mec2-1 strain, at 50.0 µM, stronger effect = higher value
In short: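 Vehicle-treated cultures served as reference for growth inhibition of compound-exposed mec2-1 yeast.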

[3] = NCI Yeast Anticancer Drug Screen. Data for the sgs1 mgt1 strain (AID 161);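 also: 0% = growth of cultures given vehicle only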; conditions: S. cerevisiae sgs1 mgt1 strain, at 50.0 µM, stronger effect = higher value
In short: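 Mutant yeast exposed to compound; growth scored against vehicle-only wells.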

[4] = NCI Yeast Anticancer Drug Screen. Data for the cln2 rad14 strain (AID 165);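 also: 0% = growth equal to vehicle treated cultures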; conditions: S. cerevisiae cln2 rad14 strain, at 50.0 µM, stronger effect = higher value
In short: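 Each compound was tested on cln2 rad14 yeast. Inhibition of growth was calculated against vehicle-exposed controls.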

[5] = NCI Yeast Anticancer Drug Screen. Data for the bub3 strain (AID 167); conditions: S. cerevisiae bub3 mutant strain, at 50.0 µM, stronger effect = higher value
In short: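 Growth of a checkpoint-deficient yeast mutant is measured after compound exposure. Values represent inhibition relative to vehicle.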

[6] = NCI Yeast Anticancer Drug Screen. Data for the mlh1 rad18 strain (AID 175); conditions: S. cerevisiae mlh1 rad18 strain growth inhibition; at 50.0 µM; stronger effect = higher value
In short: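 Vehicle-treated cultures served as the reference for growth inhibition in a yeast strain carrying DNA damage repair alterations exposed to each compound.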

Measured: growth inhibition

CCC(=N\NC(N)=S)/C(C)=N/O
inactive: [1] -2.35% | [2] 6.3% | [3] 19.4% | [4] 15.2% | [5] 14.3% | [6] 16.3%

Cc1cccc(C)c1N=Nc1ccc(O)c(CN(C)C)c1
inactive: [1] -6.2% | [2] -14.7% | [3] -12.1% | [4] -3.6% | [5] 22.6% | [6] -8.85%

CC(=O)OCC1CCCCO1 (stereo unspecified)
inactive: [1] 2.6% | [2] -1.65% | [3] -6.1% | [4] -0.2% | [5] -0.2% | [6] -4.7%

CCN(CC)c1ccc(NC(=S)Nc2cccc(C(F)(F)F)c2)c(C)c1
inactive: [1] 35.9% | [2] 21.6% | [3] 52.2% | [4] 1.9% | [5] 2.45% | [6] 19.2%

O=C1/C(=C/c2ccc3c(c2)CCC3)Cc2cc3c(cc21)CCC3
inactive: [1] -10% | [2] 11.7% | [3] -23.4% | [4] 21.4% | [5] -1.15% | [6] 4.75%

COCC1(c2ccccc2)NC(=O)N(C)C1=O (stereo unspecified)
inactive: [1] -3.05% | [2] -2.15% | [3] -1.35% | [4] -9.15% | [5] -7.35% | [6] -2%

CCCCCCCCCCCCCCCCCC
inactive: [1] -9.7% | [2] -6.9% | [3] -16.2% | [4] 6.7% | [5] 0.25% | [6] -2.15%

CCCCN(CCCC)C(C)=O
inactive: [1] -45.1% | [2] -4.85% | [3] 17.1% | [4] -35% | [5] 5.15% | [6] -8.2%

COc1ccc2cc1Oc1cc3c(cc1OC)CC[N+](C)(C)C3Cc1ccc(cc1)Oc1c(OC)c(OC)cc3c1C(C2)[N+](C)(C)CC3 (stereo unspecified)
inactive: [1] -29.4% | [2] -16.4% | [3] -46.2% | [4] 10.8% | [5] -22.9% | [6] -19.3%

COc1c(C(=O)O)[nH]c(=O)[nH]c1=O
inactive: [1] 4.85% | [2] -30.1% | [3] 5.8% | [4] -5.65% | [5] -14.3% | [6] -5.5%

COc1cccc(-c2nc(SCC(N)=O)[nH]c(=O)c2C#N)c1
inactive: [1] 6.25% | [2] 1.8% | [3] 13.5% | [4] 12% | [5] 17.5% | [6] 14.2%

CCC1=C(C(C)=O)[C@@H]2CCCCC(C(=O)OC)[C@@H]2C1=O (stereo partly specified)
inactive: [1] -38.7% | [2] -20.3% | [3] -20.8% | [4] 19.7% | [5] 8.65% | [6] -3.7%

C=CCCCC1(c2ccccc2)C(=O)Oc2ccccc21 (stereo unspecified)
inactive: [1] 29.6% | [2] 2.55% | [3] -0.55% | [4] 15.6% | [5] 12.8% | [6] -2.75%

COc1cc2c(cc1C(C)c1ccc(OC(C)C)cc1)OCO2 (stereo unspecified)
inactive: [1] -4.7% | [2] -9.95% | [3] -3.95% | [4] -48.5% | [5] -5.9% | [6] -11.5%

O=C(CC(=O)N(C(=O)c1ccccc1)c1ccc(Cl)cc1)N/N=C\c1ccccc1O
inactive: [1] 1.35% | [2] -5.4% | [3] 5.45% | [4] -1.85% | [5] 19.9% | [6] -15.4%

Cc1oc([N+](=O)[O-])cc1C(=O)O
inactive: [1] 10.5% | [2] 7.5% | [3] -1.65% | [4] -69.7% | [5] -20.1% | [6] -8.25%

NC(Cc1ccc(B(O)O)cc1)C(=O)O (stereo unspecified)
inactive: [1] -26.1% | [2] -53.6% | [3] -29.5% | [4] -7.4% | [5] 7.75% | [6] -4.05%

OCc1ccccc1C1CSCSC1
inactive: [1] -7.2% | [2] -29.1% | [3] -37.5% | [4] -30.9% | [5] -21.4% | [6] -12.2%

CC(O)CC(C)CO (stereo unspecified)
inactive: [1] 23.1% | [2] -20.3% | [3] -9.5% | [4] -55.5% | [5] 15.2% | [6] 18%

CCCNC(=O)/C=C/C(=O)NCCC
inactive: [1] 8.55% | [2] -0.8% | [3] -1.55% | [4] -43.2% | [5] -6% | [6] 4.1%

CCC(=O)NCC(=O)O
inactive: [1] -4.15% | [2] -10.6% | [3] -16.1% | [4] 0.3% | [5] 8.15% | [6] -6.15%

Cc1cccc(C)c1N=O
inactive: [1] -6.25% | [2] -15.2% | [3] -7.45% | [4] 22.8% | [5] 1.15% | [6] -16.1%

O=C(Cc1cccc2ccccc12)NO
inactive: [1] 18.3% | [2] 5.05% | [3] 6.7% | [4] -32.3% | [5] -28.4% | [6] 11.6%

c1ccc(B2OC(c3ccccc3)=C(c3ccccc3)O2)cc1
inactive: [1] 1.45% | [2] -0.25% | [3] 17.9% | [4] 11.8% | [5] -0.45% | [6] 13.3%

COC(=O)c1cccc2ccc3cccc(C=O)c3c12
inactive: [1] -29.4% | [2] 6.6% | [3] -5.9% | [4] -30.8% | [5] 12.2% | [6] -14.5%

O=[n+]1c(-c2ccccc2)c(-c2ccccc2)n([O-])c2cc3ccccc3cc21
inactive: [1] 28.7% | [2] 3.65% | [3] 12.2% | [4] -24.6% | [5] 6.05% | [6] 26.4%

Nc1ccc2c(=O)[nH][nH]c2c1
inactive: [1] -26.6% | [2] -40.5% | [3] -25% | [4] 10.8% | [5] -25.2% | [6] -9.2%

Cc1c2c(C#N)nccc2c(C)c2c1c1ccccc1n2Cc1ccccc1
inactive: [1] 33.5% | [2] 14.1% | [3] -8.3% | [4] 20.9% | [5] -28.7% | [6] -45.6%

C=C(C)C12CC3CC(/C(=N/O)C(C1)/C3=N\O)[C@@]2(C)O (stereo partly specified)
inactive: [1] -31.8% | [2] -34.8% | [3] -46% | [4] -8.2% | [5] -26.9% | [6] -59%

Cc1oc2cc(O)ccc2c(=O)c1-c1ccccc1Br
inactive: [1] 9.85% | [2] 24.9% | [3] 17.4% | [4] -24.6% | [5] 15.9% | [6] 27.4%

CC1(C)CCCc2c(-c3ccccc3)cc3c4[nH]c5ccccc5c4cc[n+]3c21
inactive: [1] 23.6% | [2] -5.4% | [3] 11.1% | [4] 3.65% | [5] -2.5% | [6] 7%

NC(=S)N/N=C\C(CC(O)C(O)CO)=N\NC(N)=S (stereo unspecified)
inactive: [1] 4.95% | [2] 6.55% | [3] 4.45% | [4] 8.7% | [5] 12.4% | [6] 10.2%

CCCCCCCCCCN(CCCCCCCCCC)CC(O)c1cc(-c2ccc(Cl)cc2)nc2ccccc12 (stereo unspecified)
inactive: [1] 25.6% | [2] 17.1% | [3] 39.4% | [4] 31.2% | [5] 34.6% | [6] 50.2%

O=C(Oc1ccccc1OC(=O)c1ccc(Cl)cc1)c1ccc(Cl)cc1
inactive: [1] 3.15% | [2] 6.4% | [3] 12.7% | [4] 6.7% | [5] -2.65% | [6] 8.6%

CCC(CC)C(=O)OCCOc1ccccc1
inactive: [1] 0.9% | [2] -0.25% | [3] 3.95% | [4] -20.2% | [5] 19.4% | [6] -1.8%

CCC(C(C)=O)C(C)=O
inactive: [1] -46.2% | [2] -71.5% | [3] -43.5% | [4] -24.2% | [5] -56.6% | [6] -34.4%

Cc1ccc(C2=C(c3ccc(C)cc3)CS(=O)(=O)C2)cc1
inactive: [1] 22.2% | [2] -5.55% | [3] -0.4% | [4] -6% | [5] -18.8% | [6] -26.1%

C/C=C/CS(=O)(=O)Cc1ccccc1
inactive: [1] 1.85% | [2] -11.8% | [3] -5.95% | [4] -3.95% | [5] -4.3% | [6] -14.9%

C#CCOCCC(C(=O)O)C(=O)O
inactive: [1] 9.9% | [2] 5.45% | [3] 8.6% | [4] -1.7% | [5] 11.9% | [6] 2.7%

S=C(S)NC1CCCCC1
inactive: [1] -28.9% | [2] -18.3% | [3] -12.2% | [4] -44% | [5] -13.1% | [6] -3.75%

O=C(O)C1C(c2ccccc2)CC(=O)N1c1ccc(Cl)cc1 (stereo unspecified)
inactive: [1] 1.55% | [2] 8.25% | [3] 5.75% | [4] 1.1% | [5] 19.6% | [6] -7.6%

— PubChem BioAssay (NCI)
